Experimental findings from PubChem BioAssay (NCATS) are described below.

Inconclusive results are not listed. Values without a mark were called inactive. The call rests on the fitted dose curve; in most records, active means well fitted cell-killing curve with a large enough effect; inconclusive means small, poorly fitted or top-dose-only effect; inactive means flat fitted curve, though single readings scatter.

This test in a line: Cellular viability qHTS for adrenocortical cancer (ACC) cell line NCI-H295R (AID 1963990).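 Further: 0% = DMSO only wells and -100% = full killing with cytotoxic reference compound; nearly all actives have a fitted effect of over 60% in size.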 The note with it: CellTiter-Glo ATP luminescence, 48 h; series mostly up to 46.1 µM; activity change, negative = viability loss: at the top concentration. Summed up:
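Adrenocortical carcinoma cells, suspended at 300 000 cells/mL in serum-free DMEM plus ITS, rested overnight before pin transfer of compound. After two days' incubation, ATP-dependent luminescence was recorded and curve-fitted.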
Consider `[N-]=[N+]=CC(=O)OC[C@H](N)C(=O)O`, for which the “activity change, negative = viability loss” value is -7.96%.
In the case of `CC(C)(C)NCC(O)c1cc(Cl)c(N)c(Cl)c1` (stereo not drawn) it was -10.9%; in that of `C1CCC(NC2CCCCC2)CC1`, -1.89%.
Turning to `COC(=O)C(Cl)C(=O)OC`, the “activity change, negative = viability loss” value is -9.07%.
Next, `CCCC(C)(COC(N)=O)COC(=O)NC(C)C` (stereo not drawn): -12.7%.
As for `CCc1ccc(C2CCNCC2)cc1`, the “activity change, negative = viability loss” value is 1.63%.
Next, `COc1ccc(C(CN(C)C)C2(O)CCCCC2)cc1` (stereo not drawn): -11.7%; `CC(=O)NC1CCSC1=O` (stereo not drawn): 1.05%.
For `Oc1ccc(Cl)cc1`, the “activity change, negative = viability loss” value is 1.45%.
In the case of `C[C@@H](C1CC[C@@]2(O)C3=CC(=O)[C@@H]4C[C@@H](O)[C@@H](O)C[C@]4(C)[C@H]3CC[C@]12C)[C@H](O)CCC(C)(C)O` (stereo partly drawn) it was -3.42%.
For the compound `Oc1ccc2c3c1O[C@H]1[C@@H](O)C=C[C@H]4[C@@H](C2)NCC[C@@]341`, the “activity change, negative = viability loss” value was -21.8% [at 92.7 µM].
Take `CC(CC(C(N)=O)(c1ccccc1)c1ccccc1)N(C)C` (stereo not drawn): the “activity change, negative = viability loss” value is -9.19%.
In the case of `C#CC(O)(C=CCl)CC` (stereo not drawn) it was -7.24%; in that of `C[C@H]1[C@@H]2Cc3ccc(O)cc3[C@@]1(C)CCN2C`, -23.4% [at 231 µM].
Next, `Oc1c(Br)cc(Br)cc1Br`: -14.5%; `C#CCN(C)[C@H](C)Cc1ccccc1`: -4.27%; `CN(C)[C@@H]1C(=O)C(C(N)=O)=C(O)[C@@]2(O)C(=O)C3=C(O)c4c(O)cccc4[C@@](C)(O)[C@H]3[C@H](O)[C@@H]12`: -18.3%.
As to `C[C@@H]1CN(C2CCC(C#N)(c3ccc(F)cc3)CC2)CC[C@]1(C(=O)O)c1ccccc1` (stereo partly drawn), the “activity change, negative = viability loss” value is -1.09%.
`CC(C)C(Br)C(=O)NC(N)=O` (stereo not drawn): the “activity change, negative = viability loss” value was -17.1%.
In the case of `C1CN2CCC1CC2` it was -2.9%; in that of `O=C1c2ccccc2C(=O)c2ccccc21`, -2.47% [at 20 µM].
Take `CN[C@@H](C)[C@H](O)c1ccccc1`: the “activity change, negative = viability loss” value is -2.39%.
Turning to `CCNc1nc(Cl)nc(NCC)n1`, the “activity change, negative = viability loss” value is -16.9%.
